C diff HTS: blocks growth of Clostridium difficile; Clostridium difficile clinical isolate growth, OD600, 24 h; hits give low values; growth activity, negative = inhibition, % at 16 µg/mL (by protocol); 86,000 compounds, 0.25% hits; AID 1259249;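 active = mean growth activity at or below -80% and every replicate also at or below -80%; inconclusive = mean at or below -80% but some replicate above -80%; inactive = mean growth activity above -80%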;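 note: 0% = DMSO wells and -100% = levofloxacin 16 µg/mL wells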
Pf Dd2 inh: blocks growth of Plasmodium falciparum Dd2 parasites. activity change, % at 10 µM. P. falciparum Dd2 growth, SYBR Green, 72 h; hits give low values. 94,000 compounds, 2.3% hits; in the data active = activity change below about -80%; inconclusive = no clear call, values can overlap the other calls
T cruzi growth: T. cruzi proliferation inhibition. 77,000 compounds, 5.9% hits. inhibition, % at 8.34 µM. T. cruzi beta-gal in NIH3T3, GalScreen luminescence, 90 h;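 active = mean inhibition above about 93%, with at least 55% of replicates each passing it, limit read from the data, passing the limit was not always enough; inconclusive = only one of those two conditions holds; inactive = neither condition holds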
Starred values were filed as active, the others as inactive; u = inconclusive; x = not tested or not shown. A selection: hits, their analogues and other compounds. The true share with any hit is near 6.8%.

SMILES	C diff HTS	Pf Dd2 inh	T cruzi growth
C[C@H]1CN([C@@H](C)CO)C(=O)c2cccc(NC(=O)c3cnccn3)c2O[C@@H]1CN(C)S(C)(=O)=O	-1	19	-69
C[C@@H]1CN([C@H](C)CO)C(=O)CCCn2cc(nn2)CO[C@@H]1CN(C)C(=O)Cc1ccccc1	-2	5	33
COc1ccc2c3c([nH]c2c1)[C@@H](CO)N(C(=O)Cc1ccccc1)CC31CCN(C(=O)Cc2ccccc2)CC1	25	-87*	x
N#Cc1ccc(-c2ccc([C@@H]3[C@@H](CO)N4CCCCN(S(=O)(=O)c5ccccc5)C[C@H]34)cc2)cc1	9	9	37
C[C@@H]1CCCCO[C@@H](CN(C)Cc2ccc(Cl)c(Cl)c2)[C@@H](C)CN([C@@H](C)CO)C(=O)c2cc(NC(=O)C3CCCCC3)ccc2O1	9	-45	94
COc1ccc2c3c(n(C)c2c1)[C@H](CO)NCC31CCN(CC2CCCC2)CC1	16	-86*	x
Cc1ccccc1-c1cnc2c(c1)C(=O)N([C@@H](C)CO)C[C@H](C)[C@H](CN(C)C(=O)c1cccnc1)O2	5	x	-53
O=C(N[C@@H]1CC[C@H](CCNS(=O)(=O)c2ccc(F)cc2)O[C@H]1CO)C1CCCC1	-3	16	x
C[C@@H]1CN([C@H](C)CO)C(=O)c2cccc(NS(=O)(=O)c3ccccc3)c2O[C@H]1CN(C)Cc1ccc(-c2ccccc2)cc1	x	-91*	-87
Cc1ccc(S(=O)(=O)Nc2cccc3c2O[C@H](CN(C)Cc2ccc(C(=O)Nc4ccccc4N)cc2)[C@H](C)CN([C@H](C)CO)C3=O)cc1	8	-85*	50
C[C@H](CO)N1C[C@H](C)[C@@H](CN(C)Cc2ccc(F)cc2)Oc2cc(C#CCN(C)C)ccc2S1(=O)=O	2	-71	91
COc1ccc2c3c([nH]c2c1)[C@H](CO)N(C(=O)C1CCCCC1)CC31CCN(Cc2nccs2)CC1	-3	-88*	x
COc1ccc(NC(=O)Nc2ccc3c(c2)C(=O)N([C@H](C)CO)C[C@H](C)[C@@H](CN(C)S(=O)(=O)c2cn(C)cn2)OCCCC[C@@H](C)O3)cc1	3	8	-106
C[C@@H]1CCCCO[C@@H](CN(C)C(=O)C2CCCCC2)[C@H](C)CN([C@H](C)CO)C(=O)c2cc(NC(=O)Nc3ccc(C(F)(F)F)cc3)ccc2O1	12	-50	100
C[C@@H]1CCCCO[C@H](CN(C)C(=O)Nc2cccc3ccccc23)[C@@H](C)CN([C@@H](C)CO)C(=O)c2cc(N(C)C)ccc2O1	0	-83*	56
C[C@@H]1CN([C@@H](C)CO)C(=O)c2cc(NC(=O)Cc3cn(C)c4ccccc34)ccc2O[C@H]1CN(C)C	0	19	x
N#C[C@H]1[C@H](c2ccc(C3=CCCC3)cc2)[C@@H](CO)N1c1nc(-c2ccccc2)cs1	17	-2	58
COC(=O)C[C@@H]1CC[C@@H]2[C@H](COc3ccc(NC(=O)c4ccccc4F)cc3C(=O)N2C)O1	-3	x	-26
C[C@@H]1CN([C@@H](C)CO)C(=O)c2c(c3ccccc3n2C)-c2ccccc2CO[C@H]1CN(C)C(=O)Nc1ccc(-c2ccccc2)cc1	8	-91*	x
CO[C@@H]1CN(C)C(=O)c2cc(NC(=O)c3ccc(-c4ccccc4)cc3)ccc2OC[C@@H](C)NC[C@@H]1C	x	-97*	x
COc1ccc(NC(=O)Nc2ccc3c(c2)C(=O)N([C@@H](C)CO)C[C@H](C)[C@H](CN(C)S(=O)(=O)c2ccc(Cl)cc2)OCCCC[C@@H](C)O3)cc1	8	-87*	80
C[C@H]1CN([C@@H](C)CO)C(=O)c2cc(-c3ccccc3)cnc2O[C@@H]1CN(C)C(=O)NC1CCCC1	-2	-18	-20
C[C@@H]1CN([C@H](C)CO)C(=O)c2c(c3ccccc3n2C)-c2ccccc2CO[C@@H]1CN(C)S(=O)(=O)c1ccc(C(F)(F)F)cc1	2	-86*	x
CCNC(=O)[C@@H]1[C@@H](CO)[C@@H]2Cn3c(ccc(/C=C/c4ccccc4)c3=O)[C@H]1N2	4	12	31
O=C(Nc1nccs1)[C@@H]1[C@@H](CO)[C@@H]2Cn3c(cccc3=O)[C@H]1N2C(=O)C1CCCCC1	-1	28	x
SMILES	C diff HTS	Pf Dd2 inh	T cruzi growth
C[C@@H]1CN([C@@H](C)CO)C(=O)c2c(c3ccccc3n2C)-c2ccccc2CO[C@@H]1CN(C)C(=O)Nc1ccccc1	x	-66	39
COc1ccc(NC(=O)Nc2ccc3c(c2)C(=O)N([C@H](C)CO)C[C@H](C)[C@@H](CN(C)CC2CC2)OCCCC[C@H](C)O3)cc1	2	-84*	93
COc1ccc(C#Cc2ccc([C@H]3[C@@H](CO)N4CCCCN(C(=O)Nc5cccc(F)c5)C[C@H]34)cc2)cc1	-89*	u	66
O=S(=O)(c1ccccc1)N1CCCCN2[C@@H](CO)[C@H](c3ccc(C#Cc4ccccc4)cc3)[C@@H]2C1	59	10	71
C[C@H](CO)N1C[C@H](C)[C@H](CN(C)Cc2cccnc2)Oc2cc(C3=CCCCC3)ccc2S1(=O)=O	7	-33	x
COc1ccc(NC(=O)Nc2cccc3c2O[C@H](CN(C)Cc2ccc(Oc4ccccc4)cc2)[C@@H](C)CN([C@H](C)CO)C3=O)cc1	6	u	x
CCCC#Cc1ccc([C@@H]2[C@@H](CO)N3CCCCN(Cc4cccnc4)C[C@@H]23)cc1	-8	-14	80
COc1ccc2c3c([nH]c2c1)[C@H](CO)N(Cc1ccc(Cl)cc1)CC31CN(Cc2nccs2)C1	10	-86*	x
C[C@@H]1CN([C@H](C)CO)C(=O)c2cccc(NC(=O)CCCCCC(=O)Nc3ccccc3N)c2O[C@@H]1CN(C)Cc1ccc(C(F)(F)F)cc1	-2	-92*	x
O=C(C[C@H]1C[C@H]2c3cc(NS(=O)(=O)c4ccccc4)ccc3O[C@H]2[C@H](CO)O1)NC1CCCCC1	x	-31	-71
COc1ccc(NC(=O)Nc2ccc3c(c2)C(=O)N([C@H](C)CO)C[C@@H](C)[C@H](CN(C)S(=O)(=O)c2cn(C)cn2)OCCCC[C@H](C)O3)cc1	-4	41	-23
CC=Cc1ccc2n(c1=O)C[C@H]1[C@H](CO)[C@@H](C(=O)NCCCN(C)C)[C@@H]2N1C(=O)c1ccccc1 (mixture of isomers)	0	69	x
Cc1noc(C)c1S(=O)(=O)Nc1ccc2c(c1)C(=O)N([C@H](C)CO)C[C@H](C)[C@@H](CN(C)Cc1ccc(C(F)(F)F)cc1)O2	0	-6	23
CCCC#Cc1ccc([C@@H]2[C@H]3CN(S(=O)(=O)Cc4ccccc4)CCCCN3[C@H]2CO)cc1	62	-15	81
O=C(C[C@H]1C[C@H]2c3cc(NC(=O)C4CCC4)ccc3O[C@H]2[C@H](CO)O1)NC1CCCCC1	x	16	-28
